Source: PubChem BioAssay
The list is not random: actives were taken first. Their share in the collection is about 17%.
HT1080-NT tox: kills 2HG-producing HT-1080-NT fibrosarcoma cells; HT-1080-NT fibrosarcoma viability, CellTiter-Glo ATP luminescence, 48 h; Potency, µM (series often up to 46.1 µM), inactives show at the top dose activity, negative = less viability, hits mostly cytotoxic; 360,000 compounds, 1.6% hits; AID 686970;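 also: NT is the 2HG producing partner of a matched IDH1 knockdown line; 0% = DMSO-treated cells and -100% = media-only wells without cells; nearly all actives have a fitted effect of over 55% in size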
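Fibrosarcoma NT cells, 750 per well in 5% FBS RPMI, were exposed to compound for 48 hours. Viability: CellTiter-Glo luminescence.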
HT1080 IDH1KD tx: HT-1080 IDH1 knockdown cell toxicity (counter line); 360,000 compounds, 2% hits; Potency, µM (doses to about 46.1 µM), inactives show top-dose activity, negative = toxicity, usual class: cytotoxic; HT-1080 IDH1 knockdown viability, ATP luminescence, 48 h;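 also: 0% = DMSO wells and -100% = cell-free medium wells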
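Using the IDH1-knockdown HT-1080 line run in the same batch and compound series as the NT line, viability after 48 h at 37 °C was determined by CellTiter-Glo luminescence and expressed as % activity.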
TDP1 cell CPT: DT40-hTDP1 cell growth loss with CPT; chicken DT40 Tdp1-/-;hTDP1 cells + 20 nM CPT, ATP luminescence, 48 h; Potency, µM (titrated, usually from 46.2 µM), for the others: at the top dose activity change, negative = growth inhibition, hits mostly inhibitors; 420,000 compounds, 12% hits; AID 686979; also: % is scaled to controls: 0 for no effect and ±100 for the full control effect; nearly all actives have a fitted effect of over 55% in size
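Cell growth measured by CellTiter-Glo luminescence after a minimum 48 h, 37 C compound exposure with 20 nM CPT in Tdp1-knockout DT40 cells stably expressing hTDP1, seeded 400/well; qHTS titration format.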
DT40 TDP1 no CPT: qHTS for Inhibitors of human tyrosyl-DNA phosphodiesterase 1 (TDP1): qHTS in cells in absence of CPT; DT40 Tdp1-/- hTDP1 cells, no CPT, ATP luminescence, 48 h; Potency, µM (doses to about 46.2 µM), without a hit: top-dose activity change, negative = growth inhibition, usual class: inhibitors; 420,000 compounds, 15% hits; also: % is scaled to controls: 0 for no effect and ±100 for the full control effect; nearly all actives have a fitted effect of over 55% in size
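No-CPT arm: Tdp1-/-;hTDP1 DT40 cells (400/well) plus compounds, incubated ≥48 hr at 37 °C. Readout CellTiter-Glo luminescence.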
TGFb inhibitor: TGF-b pathway inhibition; 410,000 compounds, 1.2% hits; HepG2 CAGA-GFP TGF-b/SMAD3 reporter, GFP fluorescence, 18 h; TGF-beta stimulated, 500 pg/mL final; Potency, µM (highest dose often 46.1 µM), for inactives: top-dose activity, negative = inhibition, most hits filed as inhibitors; also: % is scaled to controls: 0 for no effect and ±100 for the full control effect; nearly all actives have a fitted effect of over 65% in size
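First, reporter cells (HEPG2 CAGA-GFP) rested 2 h at 37 degrees C. Next, compounds were pinned in and TGF-beta added to 500 pg/mL final. After 18 h, GFP was imaged per cell and summed per well.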
HepG2 tox: counter-screen for TGF-b inhibitors: cytotoxicity in HepG2 cells; AID 588856; 410,000 compounds, 0.76% hits; HepG2 CAGA-GFP viability, ATP luminescence, 18 h; Potency, µM (titrated, usually from 46.1 µM), inactives show top-dose activity change, negative = cytotoxicity, actives largely listed as cytotoxic
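HepG2 CAGA-GFP cells (1000/well, DMEM with 1% FBS) received compound, then TGF-beta at 500 pg/mL final, and were incubated 18 hours at 37 degrees C. Viability was read by CellTiter-Glo luminescence. Media-only wells were set as complete cell-killing and DMSO as no toxicity.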
An asterisk follows results filed as active. Calls follow the shape of the dose curve; as a rule, active = well fitted curve in the direction sought with a large enough effect; inconclusive = small, poorly fitted or top-dose-only effect, or another doubt; inactive = no such curve, though single readings can be large; an effect the other way counts as inactive or inconclusive. Potency is read from the fitted curve at half-maximal effect.

What do the screens show for `COc1cc2c(c(OC)c1OC)-c1ccc(SC)c(=O)cc1C(NC(=O)c1ccccc1)CC2` (stereo not drawn)?
HT1080-NT tox: inconclusive; HT1080 IDH1KD tx: inconclusive; TDP1 cell CPT: 0.015µM*; DT40 TDP1 no CPT: 0.016µM*; TGFb inhibitor: inconclusive; HepG2 tox: 1%

What do the screens show for `Cn1c(=O)c2c(ncn2CC(=O)OCC(=O)c2ccc(Br)cc2)n(C)c1=O`?
HT1080-NT tox: 10%; HT1080 IDH1KD tx: 2%; TDP1 cell CPT: 16µM*; DT40 TDP1 no CPT: 26µM*; TGFb inhibitor: -17%; HepG2 tox: -13%

How did Cc1ccccc1OCCC(=O)OCC(=O)c1c(N)n(CC(C)C)c(=O)n(C)c1=O do in these assays?
HT1080-NT tox: -7%; HT1080 IDH1KD tx: -7%; TDP1 cell CPT: inconclusive; DT40 TDP1 no CPT: inconclusive; TGFb inhibitor: -1%; HepG2 tox: 0%

Results for CCOC(=O)N1CCN(C(=O)c2oc3ccc(S(=O)(=O)N4CCCCCC4)cc3c2C)CC1 ?
HT1080-NT tox: -14%; HT1080 IDH1KD tx: -11%; TDP1 cell CPT: 15µM*; DT40 TDP1 no CPT: 13µM*; TGFb inhibitor: -6%; HepG2 tox: -23%

What do the screens show for `CC1=NN(c2ccccc2)C(=O)/C1=C\c1cc(C)n(-c2ccccc2)c1C`?
HT1080-NT tox: 10%; HT1080 IDH1KD tx: 6%; TDP1 cell CPT: inconclusive; DT40 TDP1 no CPT: 23µM*; TGFb inhibitor: 12%; HepG2 tox: -4%

How did O=C(Nc1ccccc1)C1=C[C@@H](c2ccccc2)C[C@@H](OCc2ccc(CO)cc2)O1 do in these assays?
HT1080-NT tox: -4%; HT1080 IDH1KD tx: -11%; TDP1 cell CPT: inconclusive; DT40 TDP1 no CPT: -20%; TGFb inhibitor: -16%; HepG2 tox: 3%

Results for CC1(C)Cc2cccc(OCC(=O)NCCOc3ccccc3)c2O1 ?
HT1080-NT tox: -2%; HT1080 IDH1KD tx: -2%; TDP1 cell CPT: inconclusive; DT40 TDP1 no CPT: inconclusive; TGFb inhibitor: inconclusive; HepG2 tox: -1%

What do the screens show for `Cc1ccc(-n2c(C)nc3c(cnn3-c3ccccc3)c2=O)cc1`?
TGFb inhibitor: -7%; HepG2 tox: -26%

How did Cc1ccccc1CN1CCN(C(=O)c2cccc3ccccc23)CC1 do in these assays?
HT1080-NT tox: 7%; HT1080 IDH1KD tx: 9%; TDP1 cell CPT: inconclusive; DT40 TDP1 no CPT: inconclusive; TGFb inhibitor: -22%; HepG2 tox: -25%

What do the screens show for `COc1ccccc1N1CCN(S(=O)(=O)c2c(C)sc3ncn(CC(=O)NCCN(C)C)c(=O)c23)CC1`?
HT1080-NT tox: 2%; HT1080 IDH1KD tx: 11%; TDP1 cell CPT: 15%; DT40 TDP1 no CPT: -12%; TGFb inhibitor: 30%; HepG2 tox: 8%

Results for COc1cc(CNC[C@H]2O[C@@H](n3ccc(N)nc3=O)[C@H](O)[C@@H]2O)ccc1OCc1ccc(C)cc1 ?
HT1080-NT tox: -2%; HT1080 IDH1KD tx: 4%; TDP1 cell CPT: -1%; DT40 TDP1 no CPT: -11%; TGFb inhibitor: -9%; HepG2 tox: -16%

What do the screens show for `Cc1nn(-c2ccccc2)c(N2CCCC2)c1/C=N/Nc1ccc(S(N)(=O)=O)cc1[N+](=O)[O-]`?
HT1080-NT tox: -18%; HT1080 IDH1KD tx: -16%; TDP1 cell CPT: 16µM*; DT40 TDP1 no CPT: 15µM*; TGFb inhibitor: inconclusive; HepG2 tox: -21%

How did Cc1ccccc1-c1nc(-c2cccnc2)no1 do in these assays?
HT1080-NT tox: 0%; HT1080 IDH1KD tx: -16%; TDP1 cell CPT: 1%; DT40 TDP1 no CPT: -23%; TGFb inhibitor: 0%; HepG2 tox: -15%

What do the screens show for `COc1ccc(S(=O)(=O)N2CCCCCC2)cc1C(=O)N(C)CC(=O)Nc1ccccc1Cl`?
HT1080-NT tox: -2%; HT1080 IDH1KD tx: 3%; TDP1 cell CPT: inconclusive; DT40 TDP1 no CPT: 21µM*; TGFb inhibitor: -3%; HepG2 tox: 0%

How did CC(C)CNc1cc(NC2CCCCC2)c2c3c(onc13)-c1ccccc1C2=O do in these assays?
TDP1 cell CPT: inconclusive; DT40 TDP1 no CPT: inconclusive; TGFb inhibitor: -33%; HepG2 tox: -13%

How did COc1ccc(OC)c(NC(=O)CSC2=Nc3ccccc3C3=NC(CCC(=O)NCCc4ccccc4)C(=O)N23)c1 (stereo not drawn) do in these assays?
TDP1 cell CPT: inconclusive; DT40 TDP1 no CPT: inconclusive; TGFb inhibitor: 5%; HepG2 tox: -2%

How did COc1ccc(C(=O)Nc2cc3cc(Cl)ccc3oc2=O)cc1OC do in these assays?
TDP1 cell CPT: 5.8µM*; DT40 TDP1 no CPT: 2.9µM*; TGFb inhibitor: 4%; HepG2 tox: 4%

Results for CCN(CC)S(=O)(=O)c1ccc(N2CCOCC2)c(NC(=S)NC(=O)c2ccco2)c1 ?
HT1080-NT tox: -24%; HT1080 IDH1KD tx: -13%; TDP1 cell CPT: 10µM*; DT40 TDP1 no CPT: inconclusive; TGFb inhibitor: 4%; HepG2 tox: 9%

Results for Cc1ccc(CNC(=O)CN(C)S(=O)(=O)c2cccs2)cc1 ?
HT1080-NT tox: 3%; HT1080 IDH1KD tx: 7%; TDP1 cell CPT: 3%; DT40 TDP1 no CPT: 7%; TGFb inhibitor: 6%; HepG2 tox: 5%

Results for C=CCOc1cccc(C(=O)/C=C2/C(=O)Nc3ccccc32)c1 ?
HT1080-NT tox: 18µM*; HT1080 IDH1KD tx: inconclusive; TDP1 cell CPT: 7.3µM*; DT40 TDP1 no CPT: 6.5µM*; TGFb inhibitor: 11µM*; HepG2 tox: 10µM*

Results for CC1(C(=O)NC2CCCCC2)CCC(=O)N1CC(F)(F)F (stereo not drawn) ?
HT1080-NT tox: 23%; HT1080 IDH1KD tx: 16%; TDP1 cell CPT: -1%; DT40 TDP1 no CPT: 20%; TGFb inhibitor: 1%; HepG2 tox: -2%

What do the screens show for `O=C(Nc1ccccc1Cl)OC1CCCCC1`?
HT1080-NT tox: -17%; HT1080 IDH1KD tx: -2%; TDP1 cell CPT: 4%; DT40 TDP1 no CPT: inconclusive; TGFb inhibitor: 0%; HepG2 tox: -9%

Results for CCN1CCCC1CNC(=O)c1cnn(-c2nccc(-c3ccccc3F)n2)c1C (stereo not drawn) ?
TDP1 cell CPT: -2%; DT40 TDP1 no CPT: -19%

How did Cc1noc(-c2ccc(NC(C)c3ccccc3)c([N+](=O)[O-])c2)n1 (stereo not drawn) do in these assays?
TDP1 cell CPT: 16µM*; DT40 TDP1 no CPT: 23µM*; TGFb inhibitor: -27%; HepG2 tox: -41%
